PubChem BioAssay (Tox21)
Results filed as inconclusive are left out. The source made the active and inactive calls. Unless noted, the call rests on the fitted dose curve; in most records, active means well fitted curve in the direction sought with a large enough effect in the repeat runs; inconclusive means weak or mixed curves; inactive means no such curve, though single readings can be large; an effect the other way counts as inactive or inconclusive.

Legend:
[1] = qHTS assay to identify small molecule agonists of the hypoxia (HIF-1) signaling pathway - cell viability counter screen (AID 1224844; calls by dose curve; further: nearly all actives have a fitted effect of over 50% in size)
Outline: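 Luminescent ATP content (CellTiter-Glo, 30 min, room temperature) served as the viability measure in HRE-bla ME-180 cells exposed to compounds for 17 hrs in low-serum medium (0.5% dialyzed FBS).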

[2] = qHTS assay to identify small molecule agonists of H2AX (AID 1224845; active means well fitted activation curve with a large enough effect in the signal ratio in the repeat runs, not every such curve was filed as active; the % refers to the signal ratio; further: potency means the concentration at half of the fitted maximal effect)
Outline: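 Phospho-H2AX Ser139 measured by HTRF (ex 320 nm; em 665 and 620 nm) after 24 hr antibody incubation. Compounds, 15 concentrations, 0.76% DMSO, were applied to CHO-K1 cells for 3hr at 37C before lysis.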

[3] = qHTS assay to identify small molecule agonists of the hypoxia (HIF-1) signaling pathway (AID 1224846; active means well fitted activation curve with a large enough effect in the signal ratio in the repeat runs, not every such curve was filed as active; the % refers to the signal ratio)
Outline: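 Measured by blue/green FRET after loading CCF4-AM: beta-lactamase expressed from a hypoxia response element in ME-180 cells. Test agents were delivered in DMSO and left 17 hrs; cells had been plated 5 hrs earlier in low-serum (0.5% dialyzed FBS) medium.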

[4] = qHTS assay to identify small molecule agonists of H2AX - cell viability counter screen (AID 1224847; calls by dose curve; further: top concentration of the series differs between compounds; nearly all actives have a fitted effect of over 30% in size)
Outline: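 Read-out: CellTiter-Glo luminescence, 30 min RT. Cells: wild-type CHO-K1, 1000/well, 10% FBS, plated overnight at 37C. Treatment: 15 concentrations, 3 hr, 37C, 0.76% DMSO.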

[5] = qHTS RealTime-Glo MT Cell Viability Assay in HepG2 cells - 24 hour (AID 1224867); further: nearly all actives have a fitted effect of over 50% in size
Outline: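 Viability was tracked continuously by NanoLuc luminescence from prosubstrate reduced by living HepG2 cells, at successive time points over 40 h of compound exposure. Cells with reagent were preincubated 5 h at 37 °C before compound addition.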

[6] = qHTS RealTime-Glo MT Cell Viability Assay in HEK293 cells - 32 hour (AID 1224868); further: top concentration of the series differs between compounds; nearly all actives have a fitted effect of over 50% in size
Outline: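 Viability tracked continuously by luminescence as live cells reduce a prosubstrate for NanoLuc; HEK293 cells preincubated 5 h, compound-treated at 37 C, and read at 0, 8, 16, 24, 32 and 40 h.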

[7] = A CellTox Green Cytotoxicity Assay to monitor cytotoxicity in HEK293 cells - 0 hour (AID 1224869); further: nearly all actives have a fitted effect of over 50% in size
Outline: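 Each value comes from one timepoint of a single continuous run in which HEK293 cells with CellTox Green were exposed to compound for up to 40 h at 37 C, dye fluorescence rising with cell death.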

[8] = qHTS RealTime-Glo MT Cell Viability Assay in HepG2 cells - 40 hour (AID 1224870); further: nearly all actives have a fitted effect of over 50% in size
Outline: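 Real-time viability: cells seeded at 600 per well together with NanoLuc and cell-permeant prosubstrate, compounds added after 5 h incubation. Luminescence tracked at 0, 8, 16, 24, 32 and 40 h of exposure.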

[9] = qHTS assay to identify small molecule antagonists of the estrogen related receptor (ERR) signaling pathway from Tox21 library (AID 1224848); further: nearly all actives have a fitted effect of over 50% in size
Outline: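 Antagonist-mode screen of the Tox21 10K library in an NTP-provided ERR reporter cell line; 18 h compound exposure at 37 C, luminescence measured with ONE-Glo.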

[10] = qHTS assay to identify small molecule agonists of the estrogen related receptor (ERR) signaling pathway from Tox21 library (AID 1224849; calls by dose curve; further: nearly all actives have a fitted effect of over 15% in size); conditions: ERR reporter cell line, ONE-Glo luciferase, 18 h; at 92.4 µM (top of the series) unless noted
Outline: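 We plated ERR reporter cells, waited 6 h, added compounds in DMSO by pin tool and incubated them 18 h at 37 C. ONE-Glo was then added and luminescence read after 30 min.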
On the % scale 0 is the no-effect control and ±100 the full control effect.

Cc1cn([C@H]2C[C@H](F)[C@@H](CO)O2)c(=O)[nH]c1=O
inactive: Potency [1] | outcome [3] | Potency [4] | Potency [5] | Potency [6] | Potency [7] | Potency [8]
active: Potency [2] 0.0438 µM

CCCCCCC(CO)CCCC (stereo not drawn)
inactive: Potency [1] | Potency [2] | outcome [3] | Potency [4] | Potency [5] | Potency [6] | Potency [7] | Potency [8]

O=S(=O)(Cl)c1c(Cl)cccc1Cl
inactive: Potency [1] | Potency [2] | outcome [3] | Potency [4] | Potency [5] | Potency [7] | Potency [8]

NC(=O)c1ccccc1[N+](=O)[O-]
inactive: Potency [1] | Potency [2] | outcome [3] | Potency [4] | Potency [5] | Potency [7] | Potency [8]

CCCCCCCCCCCCCCCC(=O)OCC
inactive: Potency [1] | Potency [2] | outcome [3] | Potency [4] | Potency [5] | Potency [6] | Potency [7] | Potency [8]

C=CC(=O)O
inactive: Potency [1] | Potency [2] | outcome [3] | Potency [4] | Potency [5] | Potency [7] | Potency [8]

CCCCCCCCCCCCCCN(C)C
inactive: activity change, negative = cytotoxicity [1] -7.12% [at 15.8 µM] | activation (H2AX phosphorylation) [2] 0.821% [at 31.6 µM] | activation [3] -0.0233% [at 15.8 µM] | activity change, negative = cytotoxicity [4] 0.248% [at 31.6 µM] | activity change, negative = cytotoxicity [5] 1.14% [at 15.8 µM] | activity change, negative = cytotoxic [6] -30.2% [at 15.8 µM] | cytotoxicity [7] -21.7% [at 15.8 µM] | activity change, negative = cytotoxic [8] 10.3% [at 15.8 µM]

CC(C)(C(=O)c1cccnc1)c1cccnc1
inactive: Potency [1] | Potency [2] | outcome [3] | Potency [4] | Potency [5] | Potency [6] | Potency [7] | Potency [8]

O=C(O)CCC(=O)OC[C@@H](NC(=O)C(Cl)Cl)[C@H](O)c1ccc([N+](=O)[O-])cc1
inactive: Potency [1] | Potency [2] | outcome [3] | Potency [4] | Potency [5] | Potency [6] | Potency [7] | Potency [8]

O=CNNC=O
inactive: Potency [1] | Potency [2] | outcome [3] | Potency [4] | Potency [5] | Potency [6] | Potency [7] | Potency [8]

CCOC(=O)C(C)O (stereo not drawn)
inactive: Potency [1] | Potency [2] | outcome [3] | Potency [4] | Potency [5] | Potency [6] | Potency [7] | Potency [8]

CS(=O)(=O)c1ccc([C@@H](C[C@H]2CCC(=O)C2)C(=O)Nc2cnccn2)cc1Cl
inactive: Potency [1] | Potency [2] | outcome [3] | Potency [4] | Potency [5] | Potency [6] | Potency [7] | Potency [8]

Cc1cc(CCCOc2c(C)cc(-c3noc(C(F)(F)F)n3)cc2C)on1
inactive: Potency [1] | Potency [2] | outcome [3] | Potency [5] | Potency [7] | Potency [8]

CC(=O)OC(C)C[N+](C)(C)C (stereo not drawn)
inactive: Potency [1] | Potency [2] | Potency [4] | Potency [9] | activity change, positive = activation [10] 7.44% [at 42.5 µM] | Potency [5] | Potency [6] | Potency [8]

C[C@H](CS)C(=O)N1CCC[C@H]1C(=O)O
inactive: Potency [1] | Potency [2] | Potency [4] | Potency [5] | Potency [6] | Potency [7] | Potency [8]

CC[C@H]1OC(=O)[C@H](C)[C@@H](O[C@H]2C[C@@](C)(OC)[C@@H](O)[C@H](C)O2)[C@H](C)[C@@H](O[C@@H]2O[C@H](C)C[C@H](N(C)C)[C@H]2O)[C@](C)(O)C[C@@H](C)C(=O)[C@H](C)[C@@H](O)[C@]1(C)O
inactive: Potency [1] | Potency [2] | Potency [4] | Potency [5] | Potency [6] | Potency [7] | Potency [8]

CCOC(=O)c1c(N)sc2c1CCN(Cc1ccccc1)C2
inactive: Potency [1] | Potency [2] | outcome [3] | Potency [4] | Potency [5] | Potency [7] | Potency [8]
